Source: PubChem BioAssay AID1159580 (chemical genetic matrix, 2015)
The campaign covered roughly 5,500 compounds. About 2,000 (36%) were called active. Another 18% or so got no clear call; they are omitted. This is one part of the list. Unmarked numbers belong to inactive results. Rule as the data show it: active = normalized growth mostly below about 0.91 (no sharp cut-off); inconclusive = no clear call, values can overlap the other calls; inactive = mostly above about 0.92.

Test: chemical genetic growth profiling, strain panel (AID 1159580);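 also: tested at 20 µM; growth read once vehicle control cultures reached saturation at 30 °C; 1 = growth at the plate median or of vehicle wells; lower values mean less growth of the strain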
Details: growth OD
[1] = S. cerevisiae deletion strains, locus YHR030C, strain SLT2, hits give low values
[2] = S. cerevisiae deletion strains, locus YHR079C, strain IRE1, hits give low values
[3] = S. cerevisiae deletion strains, locus YJL095W, strain BCK1, hits give low values
[4] = S. cerevisiae deletion strains, locus YJR066W, strain TOR1, hits give low values
[5] = S. cerevisiae deletion strains, locus YLR113W, strain HOG1, hits give low values
[6] = S. cerevisiae deletion strains, locus YNL183C, strain NPR1, hits give low values
[7] = S. cerevisiae deletion strains, locus YOR231W, strain MKK1, hits give low values
[8] = S. cerevisiae deletion strains, locus YPL256C, strain CLN2, hits give low values
[9] = S. cerevisiae deletion strains, locus YDR150W, strain NUM1, hits give low values
[10] = S. cerevisiae deletion strains, locus YGR229C, strain SMI1, hits give low values
[11] = S. cerevisiae deletion strains, locus YPL055C, strain LGE1, hits give low values
[12] = S. cerevisiae deletion strains, locus YPL241C, strain CIN2, hits give low values
[13] = S. cerevisiae deletion strains, locus YDL101C, strain DUN1, hits give low values

`COC(=O)C(c1ccccc1)C1CCCCN1` (stereo unspecified) gave a normalized growth [1] of 0.978, a normalized growth [2] of 0.975 and a normalized growth [3] of 0.974. The normalized growth [4] was 0.934, the normalized growth [5] was 0.95 and the normalized growth [6] was 0.891. The normalized growth [7] was 0.971 and the normalized growth [8] was 0.972.

`O=C(NCCNCC(O)COc1ccc(O)cc1)N1CCOCC1` (stereo unspecified) gave a normalized growth (S. cerevisiae deletion strains, locus YAL040C, strain CLN3, hits give low values) of 0.976, a normalized growth (S. cerevisiae deletion strains, locus YCL061C, strain MRC1 (second series), hits give low values) of 1 and a normalized growth [9] of 0.993. For the same compound, the normalized growth (S. cerevisiae deletion strains, locus YDR363W, strain ESC2, hits give low values) was 1.01, the normalized growth (S. cerevisiae deletion strains, locus YER002W, strain NOP16, hits give low values) was 1.02 and the normalized growth [10] was 1.02. The normalized growth (S. cerevisiae deletion strains, locus YMR307W, strain GAS1, hits give low values) was 0.997, the normalized growth (S. cerevisiae deletion strains, locus YNL128W, strain TEP1, hits give low values) was 0.998 and the normalized growth (S. cerevisiae deletion strains, locus YNL175C, strain NOP13, hits give low values) was 0.998. It also gave a normalized growth (S. cerevisiae deletion strains, locus YNL197C, strain WHI3, hits give low values) of 0.993, a normalized growth (S. cerevisiae deletion strains, locus YNL224C, strain SQS1, hits give low values) of 0.997 and a normalized growth (S. cerevisiae deletion strains, locus YOR083W, strain WHI5 (second series), hits give low values) of 1.01. It also gave a normalized growth [11] of 1.02 and a normalized growth [12] of 1.

Work on `Cc1ccc(OS(=O)(=O)c2c(Cl)sc(Cl)c2Br)c([N+](=O)[O-])n1` yielded a normalized growth (S. cerevisiae deletion strains, locus YAR019C, strain CDC15, hits give low values) of 0.964, a normalized growth (S. cerevisiae deletion strains, locus YBL105C, strain PKC1, hits give low values) of 0.964 and a normalized growth (S. cerevisiae deletion strains, locus YBR135W, strain CKS1, hits give low values) of 0.968. For the same compound, the normalized growth (S. cerevisiae deletion strains, locus YBR136W, strain MEC1, hits give low values) was 0.967, the normalized growth (S. cerevisiae deletion strains, locus YBR160W, strain CDC28, hits give low values) was 0.963 and the normalized growth (S. cerevisiae deletion strains, locus YDL017W, strain CDC7, hits give low values) was 0.957. It also gave a normalized growth (S. cerevisiae deletion strains, locus YDL028C, strain MPS1, hits give low values) of 0.972, a normalized growth [13] of 0.956 and a normalized growth (S. cerevisiae deletion strains, locus YDL108W, strain KIN28, hits give low values) of 0.965. The normalized growth (S. cerevisiae deletion strains, locus YDL132W, strain cdc53, hits give low values) was 0.961, the normalized growth (S. cerevisiae deletion strains, locus YDL214C, strain PRR2, hits give low values) was 0.962 and the normalized growth (S. cerevisiae deletion strains, locus YDR052C, strain DBF4, hits give low values) was 0.968. For the same compound, the normalized growth (S. cerevisiae deletion strains, locus YDR054C, strain cdc34, hits give low values) was 0.956, the normalized growth (S. cerevisiae deletion strains, locus YDR226W, strain ADK1, hits give low values) was 0.953 and the normalized growth (S. cerevisiae deletion strains, locus YDR477W, strain SNF1, hits give low values) was 0.97. The normalized growth (S. cerevisiae deletion strains, locus YER123W, strain YCK3, hits give low values) was 0.952, the normalized growth (S. cerevisiae deletion strains, locus YER133W, strain GLC7, hits give low values) was 0.975 and the normalized growth (S. cerevisiae deletion strains, locus YFL009W, strain cdc4, hits give low values) was 0.961. The normalized growth (S. cerevisiae deletion strains, locus YFL029C, strain CAK1, hits give low values) was 0.96, the normalized growth (S. cerevisiae deletion strains, locus YFR003C, strain YPI1, hits give low values) was 0.961 and the normalized growth (S. cerevisiae deletion strains, locus YFR019W, strain FAB1, hits give low values) was 0.98. The normalized growth (S. cerevisiae deletion strains, locus YFR028C, strain CDC14, hits give low values) was 0.965, the normalized growth (S. cerevisiae deletion strains, locus YGR040W, strain KSS1, hits give low values) was 0.972 and the normalized growth (S. cerevisiae deletion strains, locus YGR052W, strain FMP48, hits give low values) was 1. The normalized growth (S. cerevisiae deletion strains, locus YGR092W, strain DBF2, hits give low values) was 0.951, the normalized growth [1] was 0.961 and the normalized growth [2] was 0.929. The normalized growth (S. cerevisiae deletion strains, locus YHR082C, strain KSP1, hits give low values) was 1.07, the normalized growth (S. cerevisiae deletion strains, locus YHR205W, strain SCH9, hits give low values) was 0.953 and the normalized growth (S. cerevisiae deletion strains, locus YIL147C, strain SLN1, hits give low values) was 0.966. For the same compound, the normalized growth [3] was 0.968, the normalized growth (S. cerevisiae deletion strains, locus YJL128C, strain PBS2, hits give low values) was 0.909 and the normalized growth (S. cerevisiae deletion strains, locus YJL157C, strain FAR1, hits give low values) was 0.96. For the same compound, the normalized growth (S. cerevisiae deletion strains, locus YJR016C, strain ILV3, hits give low values) was 0.965, the normalized growth (S. cerevisiae deletion strains, locus YJR066W, strain TOR1 (second series), hits give low values) was 0.956 and the normalized growth [4] was 1.02. The normalized growth (S. cerevisiae deletion strains, locus YKL048C, strain ELM1, hits give low values) was 0.965, the normalized growth (S. cerevisiae deletion strains, locus YKL067W, strain YNK1, hits give low values) was 0.959 and the normalized growth (S. cerevisiae deletion strains, locus YKL101W, strain HSL1, hits give low values) was 0.979. For the same compound, the normalized growth (S. cerevisiae deletion strains, locus YKL193C, strain SDS22, hits give low values) was 0.963, the normalized growth (S. cerevisiae deletion strains, locus YKL203C, strain TOR2, hits give low values) was 0.991 and the normalized growth [5] was 0.818 (active). The normalized growth (S. cerevisiae deletion strains, locus YLR133W, strain CKI1, hits give low values) was 0.968, the normalized growth (S. cerevisiae deletion strains, locus YLR403W, strain SFP1, hits give low values) was 0.967 and the normalized growth (S. cerevisiae deletion strains, locus YML070W, strain DAK1, hits give low values) was 0.959. For the same compound, the normalized growth (S. cerevisiae deletion strains, locus YMR001C, strain CDC5, hits give low values) was 0.957, the normalized growth (S. cerevisiae deletion strains, locus YMR205C, strain PFK2 (second series), hits give low values) was 0.971 and the normalized growth (S. cerevisiae deletion strains, locus YMR277W, strain FCP1, hits give low values) was 0.961. For the same compound, the normalized growth (S. cerevisiae deletion strains, locus YNL006W, strain LST8, hits give low values) was 0.962, the normalized growth (S. cerevisiae deletion strains, locus YNL020C, strain ARK1, hits give low values) was 0.971 and the normalized growth (S. cerevisiae deletion strains, locus YNL161W, strain CBK1, hits give low values) was 0.968. For the same compound, the normalized growth [6] was 1.01, the normalized growth (S. cerevisiae deletion strains, locus YNL207W, strain RIO2, hits give low values) was 0.955 and the normalized growth (S. cerevisiae deletion strains, locus YNL222W, strain SSU72, hits give low values) was 0.971. For the same compound, the normalized growth (S. cerevisiae deletion strains, locus YNL307C, strain MCK1 (second series), hits give low values) was 0.965, the normalized growth (S. cerevisiae deletion strains, locus YOL078W, strain AVO1, hits give low values) was 0.967 and the normalized growth (S. cerevisiae deletion strains, locus YOL136C, strain PFK27, hits give low values) was 0.957. The normalized growth (S. cerevisiae deletion strains, locus YOR061W, strain CKA2, hits give low values) was 0.962, the normalized growth (S. cerevisiae deletion strains, locus YOR119C, strain RIO1, hits give low values) was 1.04 and the normalized growth [7] was 0.942. For the same compound, the normalized growth (S. cerevisiae deletion strains, locus YOR329C, strain SCD5, hits give low values) was 0.959, the normalized growth (S. cerevisiae deletion strains, locus YPL031C, strain PHO85, hits give low values) was 0.959 and the normalized growth (S. cerevisiae deletion strains, locus YPL153C, strain RAD53, hits give low values) was 0.963. For the same compound, the normalized growth (S. cerevisiae deletion strains, locus YPL204W, strain HRR25, hits give low values) was 0.978, the normalized growth (S. cerevisiae deletion strains, locus YPL209C, strain IPL1, hits give low values) was 0.963 and the normalized growth [8] was 0.92. It also gave a normalized growth (S. cerevisiae deletion strains, locus YPR025C, strain CCL1, hits give low values) of 0.964, a normalized growth (S. cerevisiae deletion strains, locus YPR106W, strain ISR1, hits give low values) of 0.961 and a normalized growth (S. cerevisiae deletion strains, locus YPR111W, strain DBF20, hits give low values) of 0.948. The normalized growth (S. cerevisiae deletion strains, strain NNK1, hits give low values) was 0.956 and the normalized growth (S. cerevisiae deletion strains, strain TSCII, hits give low values) was 0.957.

With `Cc1ccc(OS(=O)(=O)c2ccc(Cl)cc2)c([N+](=O)[O-])n1` the normalized growth (S. cerevisiae deletion strains, locus YAL013W, strain DEP1, hits give low values) was 0.965, the normalized growth (S. cerevisiae deletion strains, locus YBR229C, strain ROT2, hits give low values) was 0.987 and the normalized growth [13] was 0.932. For the same compound, the normalized growth (S. cerevisiae deletion strains, locus YDL134C, strain PPH21, hits give low values) was 0.968, the normalized growth [9] was 0.833 and the normalized growth (S. cerevisiae deletion strains, locus YEL061C, strain CIN8, hits give low values) was 0.964. It also gave a normalized growth (S. cerevisiae deletion strains, locus YGR078C, strain PAC10, hits give low values) of 0.931, a normalized growth [10] of 0.978 and a normalized growth [1] of 0.775. For the same compound, the normalized growth (S. cerevisiae deletion strains, locus YHR087W, strain rtc3, hits give low values) was 0.975, the normalized growth (S. cerevisiae deletion strains, locus YJR043C, strain POL32, hits give low values) was 0.945 and the normalized growth (S. cerevisiae deletion strains, locus YJR075W, strain HOC1, hits give low values) was 0.917. It also gave a normalized growth (S. cerevisiae deletion strains, locus YKL190W, strain CNB1, hits give low values) of 0.968, a normalized growth (S. cerevisiae deletion strains, locus YLR039C, strain RIC1, hits give low values) of 0.895 and a normalized growth (S. cerevisiae deletion strains, locus YLR058C, strain SHM2 (second series), hits give low values) of 0.988. It also gave a normalized growth (S. cerevisiae deletion strains, locus YLR085C, strain ARP6, hits give low values) of 0.875, a normalized growth (S. cerevisiae deletion strains, locus YLR262C, strain YPT6, hits give low values) of 0.908 and a normalized growth (S. cerevisiae deletion strains, locus YML094W, strain GIM5, hits give low values) of 0.953. The normalized growth (S. cerevisiae deletion strains, locus YMR219W, strain ESC1, hits give low values) was 0.973, the normalized growth (S. cerevisiae deletion strains, locus YMR263W, strain SAP30, hits give low values) was 0.95 and the normalized growth (S. cerevisiae deletion strains, locus YNL153C, strain GIM3, hits give low values) was 0.936. For the same compound, the normalized growth (S. cerevisiae deletion strains, locus YNL298W, strain CLA4 (second series), hits give low values) was 0.915, the normalized growth (S. cerevisiae deletion strains, locus YNL322C, strain KRE1, hits give low values) was 0.976 and the normalized growth (S. cerevisiae deletion strains, locus YNR030W, strain Alg12, hits give low values) was 0.943. It also gave a normalized growth [11] of 0.962, a normalized growth [12] of 0.943 and a normalized growth (S. cerevisiae deletion strains, locus YPR135W, strain CTF4, hits give low values) of 0.877. The normalized growth (S. cerevisiae strains, strain wild type, hits give low values) was 0.949.
